Test results as given in PubChem BioAssay (Tox21).
Records with an inconclusive call do not appear. Where a call stands in place of a potency, no number is given. The source made the active and inactive calls. Unless noted, calls come from the whole dose curve.

Columns and labels:
[1] = qHTS assay to identify small molecule agonists of the NFkB signaling pathway - cell viability counter screen (AID 1159515); note: series mostly up to about 61 µM; nearly all actives have a fitted effect of over 55% in size
In short: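 Multiplexed viability readout: after the 5 hr compound exposure and 1.5 hr FRET substrate step, CellTiter-Glo reagent went into the same NFkB-bla ME-180 wells; ATP luminescence was measured after 30 min at room temperature.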

[2] = qHTS assay to identify small molecule agonists of the endoplasmic reticulum stress response signaling pathway (AID 1159516; active = well fitted activation curve with a large enough effect in the signal ratio in the repeat runs, not every such curve was filed as active; the % refers to the signal ratio; note: potency is the fitted concentration of half-maximal effect)
In short: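 Tox21 10K library screened in quantitative HTS format on ESRE-bla HeLa cells, a beta-lactamase reporter under ER stress response element control; 5 hr treatment, FRET read.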

[3] = qHTS assay to identify small molecule agonists of the endoplasmic reticulum stress response signaling pathway - cell viability counter screen (AID 1159517); note: series mostly up to about 61 µM; nearly all actives have a fitted effect of over 50% in size
In short: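 Counter-screen wells were identical to the reporter wells. Cells were plated at 1,500 per well and dosed for 5 hr, then read for luminescence 30 min after CellTiter-Glo addition.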

[4] = qHTS assay to identify small molecule antagonists of the retinoid-related orphan receptor gamma (ROR-gamma) signaling pathway - cell viability counter screen (AID 1159520; active = well fitted curve in the direction sought with a large enough effect in the repeat runs; an effect the other way counts as inactive or inconclusive; note: nearly all actives have a fitted effect of over 50% in size; note: potency is the fitted concentration of half-maximal effect)
In short: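 Tet-on ROR gamma CHO cells were given compounds for 2 hr, then doxycycline hyclate at 1 uM final, and incubated 16 hr at 37 C. Viability was measured as ATP content by CellTiter-Glo luminescence.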

[5] = molecular target: Nuclear receptor ROR-gamma (Homo sapiens) (UniProt P51449); test: qHTS assay to identify small molecule antagonists of the retinoid-related orphan receptor gamma (ROR-gamma) signaling pathway (AID 1159521; active = well fitted curve in the direction sought with a large enough effect in the repeat runs; an effect the other way counts as inactive or inconclusive; note: nearly all actives have a fitted effect of over 50% in size; note: potency is the fitted concentration of half-maximal effect)
In short: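 Decreased RORE-driven luciferase luminescence indicates antagonism. Tet-on RORγ CHO cells received compound, then 1 uM final doxycycline 2 h later; signal read after 16 h incubation.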

[6] = qHTS assay to identify small molecule agonists of the AP-1 signaling pathway - cell viability counter screen (AID 1159525); note: nearly all actives have a fitted effect of over 55% in size
In short: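 AP-1-bla ME-180 cells in Opti-MEM with 0.5% dialyzed FBS, compound exposure 5 h at 37 C in 15-point titration. Viability read in the same wells as ATP content by CellTiter-Glo luminescence, normalised to tetra-n-octylammonium bromide and DMSO controls.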

[7] = qHTS assay to identify small molecule agonists of the AP-1 signaling pathway (AID 1159526); note: potency is the fitted concentration of half-maximal effect
[8] = qHTS assay to identify small molecule agonists of the vitamin D receptor (VDR) signaling pathway - cell viability counter screen (AID 743224; active = well fitted curve in the direction sought with a large enough effect in the repeat runs; an effect the other way counts as inactive or inconclusive; note: nearly all actives have a fitted effect of over 50% in size; note: potency is the fitted concentration of half-maximal effect)
In short: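 Viability is measured in the same wells as the VDR-bla reporter assay: after 16 h compound treatment and 2 h substrate loading, CellTiter-Glo is added and luminescence read 30 min later.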

[9] = qHTS assay to identify small molecule antagonists of the vitamin D receptor (VDR) signaling pathway - cell viability counter screen (AID 743225; active = well fitted curve in the direction sought with a large enough effect in the repeat runs; an effect the other way counts as inactive or inconclusive; note: nearly all actives have a fitted effect of over 50% in size; note: potency is the fitted concentration of half-maximal effect)
In short: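 Parallel cytotoxicity test: VDR-UAS-bla HEK 293T, 3 nM (final) 1-alpha,25-dihydroxyvitamin D3 with test compound, 16 h, 37C. Endpoint is CellTiter-Glo luminescence in the same wells.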

[10] = molecular target: Retinoic acid receptor RXR-alpha (Homo sapiens) (UniProt P19793); test: qHTS assay to identify small molecule agonists of the RXR signaling pathway (AID 1159527); note: nearly all actives have a fitted effect of over 35% in size; note: potency is the fitted concentration of half-maximal effect
Sequence of Retinoic acid receptor RXR-alpha (Homo sapiens) (P19793 whole entry, looked up): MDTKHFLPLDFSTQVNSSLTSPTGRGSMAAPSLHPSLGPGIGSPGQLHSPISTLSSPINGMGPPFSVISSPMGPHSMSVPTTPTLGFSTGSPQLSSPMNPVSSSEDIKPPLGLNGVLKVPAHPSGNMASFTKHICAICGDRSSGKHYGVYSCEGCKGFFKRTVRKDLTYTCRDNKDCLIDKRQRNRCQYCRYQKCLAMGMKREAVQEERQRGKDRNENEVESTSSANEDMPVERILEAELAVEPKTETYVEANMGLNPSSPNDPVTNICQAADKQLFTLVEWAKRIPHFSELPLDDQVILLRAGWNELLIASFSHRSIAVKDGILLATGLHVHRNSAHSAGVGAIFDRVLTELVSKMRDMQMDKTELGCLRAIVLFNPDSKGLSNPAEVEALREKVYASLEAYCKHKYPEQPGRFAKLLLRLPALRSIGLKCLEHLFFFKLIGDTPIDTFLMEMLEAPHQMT
In short: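 16 hr incubation of compound-treated RXR-alpha-UAS-bla HEK 293T cells (2% charcoal-stripped FBS, 37 C) preceded a 2 hr room-temperature LiveBLAzer FRET substrate step and blue/green fluorescence measurement.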

| Compound | Potency [1] | Potency [2] | outcome [3] | Potency [4] | Potency [5] | Potency [6] | Potency [7] | Potency [8] | Potency [9] | Potency [10] |
| --- | --- | --- | --- | --- | --- | --- | --- | --- | --- | --- |
| O=[N+]([O-])c1cccc(Cl)c1Cl | inactive | inactive | inactive | inactive | inactive | inactive | inactive | – | – | – |
| CC(=O)c1ccc2c(c1)[C@H](NC(=O)c1ccc(F)cc1)[C@@H](O)C(C)(C)O2 | inactive | inactive | inactive | inactive | inactive | inactive | inactive | inactive | – | – |
| N=C(N=C(N)N)N1CCOCC1 | inactive | inactive | inactive | inactive | inactive | inactive | inactive | inactive | inactive | inactive |
| C1CCC2OC2C1 (stereo not given) | inactive | inactive | inactive | inactive | inactive | inactive | inactive | inactive | – | inactive |
| CC[C@H](C)[C@H](N)C(=O)O | inactive | inactive | inactive | inactive | inactive | inactive | inactive | inactive | inactive | inactive |
| CCN(CC)CCOc1ccc2c(c1)C(=O)c1cc(OCCN(CC)CC)ccc1-2 | inactive | inactive | inactive | inactive | inactive | inactive | inactive | – | – | – |
| CCN(CC)C(C)=O | inactive | inactive | inactive | inactive | inactive | inactive | inactive | – | – | – |
| O=c1[nH]cnc2ccccc12 | inactive | inactive | inactive | inactive | inactive | inactive | inactive | inactive | inactive | inactive |
| CCCCCCc1ccc(N)cc1 | inactive | inactive | inactive | inactive | inactive | inactive | inactive | – | – | – |
| C=CC(C)(CCC=C(C)C)OC(=O)c1ccccc1 (stereo not given) | inactive | inactive | inactive | inactive | inactive | inactive | – | – | – | – |
| CCCCCCCCC(CO)CCCCCC (stereo not given) | inactive | inactive | inactive | inactive | inactive | inactive | inactive | inactive | inactive | inactive |
| COC(=O)C(C)=O | inactive | inactive | inactive | inactive | inactive | inactive | inactive | – | inactive | inactive |
| COc1ccc(C(C)=O)cc1 | inactive | inactive | inactive | inactive | inactive | inactive | inactive | inactive | – | – |
| CN1CCC(OC(c2ccccc2)c2ccccc2)CC1 | inactive | inactive | inactive | inactive | inactive | inactive | inactive | inactive | inactive | inactive |
| CCOc1ccc2[nH]cc(C(=O)NCc3ccccc3)c(=O)c2n1 | inactive | inactive | inactive | inactive | inactive | inactive | inactive | – | – | – |
| Oc1ccc(Sc2ccc(O)cc2)cc1 | inactive | inactive | inactive | inactive | inactive | inactive | inactive | inactive | inactive | inactive |
| CCOC(=O)C1=NN(c2ccccc2)C(=O)C1 | inactive | inactive | inactive | inactive | inactive | inactive | inactive | inactive | – | inactive |
| COCCCCCCCCOCCC[Si](C)(O[Si](C)(C)C)O[Si](C)(C)C | inactive | inactive | inactive | inactive | 17.2 µM (active) | inactive | inactive | – | – | inactive |
| COCCO | inactive | inactive | inactive | inactive | inactive | inactive | inactive | inactive | inactive | inactive |
| CC(=O)c1c(C)c([N+](=O)[O-])c(C(C)(C)C)c([N+](=O)[O-])c1C | inactive | inactive | inactive | inactive | inactive | inactive | inactive | inactive | – | 21.9 µM (active) |
| O=C(O)Cc1cc(I)c(Oc2ccc(O)c(I)c2)c(I)c1 | inactive | inactive | inactive | inactive | inactive | inactive | – | – | – | – |
| CCCCCC(CO)CCC (stereo not given) | inactive | inactive | inactive | inactive | inactive | inactive | inactive | – | – | – |
| COC(=O)CSc1cc(N=c2sc(=O)n3n2CCCC3)c(F)cc1Cl | inactive | inactive | inactive | inactive | inactive | inactive | inactive | inactive | inactive | inactive |
| N#Cc1c(F)cccc1F | inactive | inactive | inactive | inactive | inactive | inactive | inactive | inactive | – | – |
| CCCCCCCCCC(=O)OCC | inactive | inactive | inactive | inactive | inactive | inactive | inactive | inactive | – | – |

| Compound | Potency [1] | Potency [2] | outcome [3] | Potency [4] | Potency [5] | Potency [6] | Potency [7] | Potency [8] | Potency [9] | Potency [10] |
| --- | --- | --- | --- | --- | --- | --- | --- | --- | --- | --- |
| CNCC[C@@H](Oc1ccccc1C)c1ccccc1 | inactive | inactive | inactive | inactive | inactive | inactive | 21.3 µM (active) | – | inactive | inactive |
| CCCCOC(=O)/C=C\C(=O)OCCCC | inactive | inactive | inactive | inactive | inactive | inactive | inactive | inactive | – | inactive |
| O=C(CC(=O)c1ccccc1)c1ccccc1 | inactive | inactive | inactive | inactive | inactive | inactive | – | – | – | – |
| CC(=O)/C=C/C1C(C)=CCCC1(C)C (stereo not given) | inactive | inactive | inactive | inactive | inactive | inactive | inactive | inactive | – | – |
| Oc1ccc(C(O)CNCCCCCCNCC(O)c2ccc(O)c(O)c2)cc1O (stereo not given) | inactive | inactive | inactive | inactive | inactive | inactive | inactive | inactive | – | – |
| O=c1c2ccccc2nnn1CCl | inactive | inactive | inactive | inactive | inactive | inactive | inactive | inactive | inactive | inactive |
| CC(C)(C)c1cc(CCC(=O)OCC(COC(=O)CCc2cc(C(C)(C)C)c(O)c(C(C)(C)C)c2)(COC(=O)CCc2cc(C(C)(C)C)c(O)c(C(C)(C)C)c2)COC(=O)CCc2cc(C(C)(C)C)c(O)c(C(C)(C)C)c2)cc(C(C)(C)C)c1O | inactive | inactive | inactive | inactive | inactive | inactive | inactive | inactive | – | – |
| C1=Cc2ccccc2C1 | inactive | inactive | inactive | inactive | inactive | inactive | inactive | inactive | inactive | inactive |
| NC(N)=N/N=C/c1c(Cl)cccc1Cl | inactive | inactive | inactive | inactive | inactive | inactive | – | – | – | – |
| CC(C)(C)c1cc(O)c(C(C)(C)C)cc1O | inactive | 5.49 µM (active) | inactive | 48.6 µM (active) | 15.4 µM (active) | inactive | inactive | – | – | – |
| O=C(Cl)c1ccc([N+](=O)[O-])cc1 | inactive | inactive | inactive | inactive | inactive | inactive | inactive | inactive | – | inactive |
| Cc1ccc2c(ccc3ccccc32)c1 | inactive | inactive | inactive | inactive | inactive | inactive | inactive | – | inactive | inactive |
| CN1CCN(C2=Nc3cc(Cl)ccc3Nc3ccccc32)CC1 | inactive | inactive | inactive | inactive | inactive | inactive | inactive | – | – | – |
| Cc1nc2ccccc2n1Cc1ccc(Cl)cc1 | inactive | inactive | inactive | inactive | 2.66 µM (active) | inactive | inactive | – | – | – |
| O=C(O)c1cn(C2CC2)c2cc(Cl)c(F)cc2c1=O | inactive | inactive | inactive | inactive | inactive | inactive | inactive | inactive | inactive | – |
| c1ccc(OCc2ccc(CCCN3CCOCC3)cc2)cc1 | inactive | inactive | inactive | inactive | inactive | inactive | inactive | inactive | inactive | – |
| CCOc1nc2cccc(C(=O)O)c2n1Cc1ccc(-c2ccccc2-c2nn[nH]n2)cc1 | inactive | inactive | inactive | inactive | inactive | inactive | inactive | inactive | inactive | – |
| CC[C@@H]1C[C@H](N(Cc2cc(C(F)(F)F)cc(C(F)(F)F)c2)C(C)=O)c2cc(C(F)(F)F)ccc2N1C(=O)OC(C)C | inactive | inactive | inactive | inactive | inactive | inactive | inactive | inactive | inactive | – |
| CCCCCCCCCCCCCCC1CO1 (stereo not given) | inactive | inactive | inactive | inactive | inactive | inactive | inactive | inactive | inactive | – |
| CCOC(=O)CC(C)C | inactive | inactive | inactive | inactive | inactive | inactive | inactive | inactive | inactive | – |
| CCCCCCCCN(C)C | inactive | inactive | inactive | inactive | inactive | inactive | inactive | inactive | inactive | – |
| FC(F)(F)C(F)(F)C(F)(F)C(F)(F)C(F)(F)C(F)(F)CCI | inactive | inactive | inactive | inactive | inactive | inactive | inactive | inactive | – | – |
| Nc1nc(N)c2nc(CNc3ccc(C(=O)N[C@@H](CCC(=O)O)C(=O)O)cc3)cnc2n1 | inactive | 51.3 µM (active) | inactive | inactive | inactive | inactive | inactive | 0.0288 µM (active) | 0.0288 µM (active) | – |
| CCCCCOC(=O)COc1cc(N2C(=O)C3=C(CCCC3)C2=O)c(F)cc1Cl | inactive | inactive | inactive | inactive | inactive | inactive | inactive | inactive | inactive | – |
| O=C(O)/C=C/c1cnc[nH]1 | inactive | inactive | inactive | inactive | inactive | inactive | inactive | inactive | – | – |
